In the assay the target is T1, PINX1 (UniProt Q96BK5).
T1 sequence (whole entry): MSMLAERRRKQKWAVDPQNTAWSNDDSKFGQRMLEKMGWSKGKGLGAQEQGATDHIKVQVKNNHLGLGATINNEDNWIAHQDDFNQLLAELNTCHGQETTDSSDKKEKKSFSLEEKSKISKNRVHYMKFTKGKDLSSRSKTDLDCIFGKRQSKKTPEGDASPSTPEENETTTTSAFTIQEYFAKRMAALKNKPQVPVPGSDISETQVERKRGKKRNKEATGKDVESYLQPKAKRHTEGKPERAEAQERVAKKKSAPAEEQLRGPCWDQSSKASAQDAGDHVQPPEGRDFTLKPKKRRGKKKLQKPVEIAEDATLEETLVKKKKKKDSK
Put plainly: NP40-soluble protein abundance relative to vehicle (solubility fold change) (ratio); higher = more soluble protein in presence of GTP. On the procedure:
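Solubility proteome profiling in Jurkat crude lysate. Lysate was treated with Mg-GTP (0.1-10 mM) for 10 min at room temperature and 3 min at 37 °C, then solubilised with 0.8% NP40 and benzonase, followed by ultracentrifugation. Proteins were quantified by TMT10 LC-MS/MS; the value is the NP40-soluble abundance relative to the NP40-processed vehicle, from 3 independent experiments.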

This note sets out measurements from the supplement of paper PMC6411743.

± gives the standard deviation of the averaged measurements. The full data set covers some 5,400 targets. This sample favours those with the largest changes.

As to `Nc1nc2c(ncn2[C@@H]2O[C@H](COP(=O)(O)OP(=O)(O)OP(=O)(O)O)[C@@H](O)[C@H]2O)c(=O)[nH]1` [guanosine triphosphate], the NP40-soluble protein abundance is, setting by setting: (concentration: 0.1mM) 1.22 ± 0.065; (concentration: 0.5mM) 1.28 ± 0.074; (concentration: 1mM) 1.45 ± 0.033; (concentration: 2mM) 1.64 ± 0.093; (concentration: 4mM) 1.96 ± 0.15; (concentration: 6mM) 2.01 ± 0.21. In addition, the NP40-soluble protein abundance reads like this: (concentration: 8mM) 2.36 ± 0.13; (concentration: 10mM) 2.62 ± 0.26.
